assay: yeast AGP1-GFP fluorescence change, single-dose – cell-based, flow cytometry, S. cerevisiae, cherry picks, confirmation (AID 2273);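 further: median GFP channel fluorescence over the whole cell population gate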; details: S. cerevisiae AGP1-GFP strain, 3 h, at 10 µM;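 active means GFP response above 150% of the DMSO level; inconclusive means fewer than 70 events counted for a yeast strain; inactive means the rest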

GFP response, % of DMSO, inactive:
CCN(C(=O)c1ccccc1Cl)c1ccccc1 98.8%
CCN(CC)CCNC(=O)Cn1c(-c2ccccn2)nc2ccccc21 94.3%
Nc1cc(N)nc(SCC(=O)N2CCc3ccccc32)n1 98.5%
N#C/C(=C\c1ccc(N2CCOCC2)o1)c1ccccc1 93.8%
CS(=O)(=O)N1CCc2cc(C(=O)Nc3ccc(COCC(F)(F)F)cc3)ccc21 96.1%
CCc1noc(C)c1C(=O)Nc1nc(-c2ccc(Cl)cc2Cl)cs1 96.1%
O=C(O)c1ccc2c3c(ncnc13)-c1ccccc1C2=O 105%
Cc1ccc(NC(=O)c2ccccc2)cc1 91.5%
Cc1ccc(C)c(-c2nnc(NC(=O)c3ccc([N+](=O)[O-])o3)o2)c1 91.6%
COc1ccc(N2C(=O)C(Cl)=C(Oc3cccc(OC)c3)C2=O)cc1 110%
Cc1cc(C)c(S(=O)(=O)ON2C(=O)c3ccccc3C2=O)cc1C 97.5%
O=C(COC(=O)/C=C/c1cccs1)Nc1nc(-c2ccccc2)cs1 93.3%
CCOc1ccccc1/C=C/C(=O)c1ccc(Cl)cc1 102%
O=C(NC(=S)NNC(=O)c1cnccn1)c1ccc(F)cc1 92.4%
Cc1ccc(Nc2c(-c3ccccn3)nc3ccc(C)cn23)cc1 82.9%
O=c1/c(=C/c2cccc3ccccc23)sc2ncnn12 91.2%
Cc1c(NC(=O)/C(C#N)=C/c2c(N3CCCCC3)nc3ccccn3c2=O)c(=O)n(-c2ccccc2)n1C 109%

Reference: PubChem BioAssay
